Values joined by “and” are separate entries in the source; they are usually repeats but may differ in a detail not shown here. Equal values may be shown once. In all, about 360,000 compounds went through this assay and about 5,000 (1.4%) were called active.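 Rule for the calls: active = inhibition of 50% or more, scaled per plate between neutral and stimulator controls; inactive = the rest.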 This excerpt belongs to a sample that is enriched for actives. Some compounds were tested as several samples or in several runs, with calls that do not always agree.

The experiment can be described thus: mitochondrial permeability transition pore inhibitors, primary screen, biochemical, isolated mouse mitochondria, absorbance (AID 602449).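 Note: 0% = DMSO wells given calcium and 100% = 1 mM EGTA wells.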 As to conditions: Ca2+ swelling absorbance, 30 min, at 10 µM, stronger effect = higher value.
As for `O=C1CCCc2nn(-c3ccccc3)nc21`, the inhibition (in general, the change of the read-out against control, counted positive when it falls) is 0.8% (inactive).

As to `CN(C)C(CNC(=O)CCCOc1ccccc1)c1ccco1` (stereo not given), the inhibition is 1% (inactive).

As to `CC(C)S(=O)(=O)c1csc(NC(=O)Nc2ccc(Cl)cc2)c1Cl`, the inhibition was 88.8% (active).

As to `COc1ccc(S(=O)(=O)Nc2cccnc2)c(Cl)c1Cl`, the inhibition is 0.5% (inactive).

Regarding `COc1cc(C(=O)Nc2oc(-c3ccccc3)c(-c3ccccc3)c2C#N)cc(OC)c1OC`, the inhibition was 61.1% (active).

On to `Cc1nc2ccccc2cc1OCc1ccc(F)cc1`, for which the inhibition was 97.1% (active).

As to `Cc1ccc(CNC(=O)CCC(=O)N2CC(C)Sc3ccccc32)cc1` (stereo not given), the inhibition was -1.8% (inactive).

Regarding `COc1ccc(NC(=O)c2cc3nc(-c4ccccc4)cc(C)n3n2)cc1OC`, the inhibition is 2.1% (inactive).

`Cc1nc(N2CCN(c3ccccn3)CC2)c2c(C)c(C(=O)Nc3ccc(F)c(Cl)c3)sc2n1`: the inhibition is 16.7% (inactive).

Take `COc1cccc(N(C(=O)c2snc(C(N)=O)c2N)C(C(=O)NCC2CCCO2)c2c[nH]c3ccccc23)c1` (stereo not given): the inhibition is -1.8% (inactive).

With `S=C(NCc1ccco1)Nc1ccc2c(c1)OCCO2`, the inhibition is -2.6% (inactive).

With `COc1ccc(C(C)(O)c2nc(-c3cc(F)cc(F)c3)cs2)cc1` (stereo not given), the inhibition was 1.2% (inactive).

Take `Cc1cc(Cl)ccc1-c1nc(NCCN(C)C)nc2ccsc12`: the inhibition is 1.8% (inactive).

Consider `S=C(NCc1ccc(Cl)cc1)NC12CC3CC(CC(C3)C1)C2`, for which the inhibition was 96.8% (active).

Regarding `Cc1cc(C)cc(NC(=O)COC(=O)c2cc(C)oc2C)c1`, the inhibition was 0.5% (inactive).

In the case of `CCN1CCC(O)(/C=C/c2ccc(C)cc2)C(C(=O)/C=C/c2ccc(C)cc2)C1` (stereo not given), the inhibition is 58.4% (active).

As for `O=C(Nc1nnc(CCN2CCCCC2)s1)c1cccc(Cl)c1`, the inhibition is -0.1% (inactive).

As to `O=C(COC(=O)c1ccc(NS(=O)(=O)c2cccs2)cc1O)Nc1ccc(F)cc1`, the inhibition was 4.7% (inactive).

On to `Cn1c(-c2sccc2OCc2cccc(C(F)(F)F)c2)n[nH]c1=S`, for which the inhibition was 0.2% (inactive).

Regarding `O=C(Cc1ccc(-n2c(=O)[nH]c3ccccc3c2=O)cc1)N1CCN(c2cccc(Cl)c2)CC1`, the inhibition is 53% (active).

As for `Cn1c(=O)c(=O)n(C)c2cc(S(=O)(=O)NCCN3CCN(c4ccccc4F)CC3)ccc21`, the inhibition is 1.9% (inactive).

For the molecule `Cc1cc(C)c(SCCc2ccncc2)c(C)c1`, the inhibition is 90.9% (active).

As to `CN(CC(=O)Nc1ccc(Cl)cc1)CC(=O)Nc1cccc2ccccc12`, the inhibition is 0.6% (inactive).

For the molecule `COc1ccc(S(=O)(=O)N2CCC(C(=O)NCCC(=O)Nc3ccccc3OC)CC2)cc1`, the inhibition was 1% (inactive).

As to `COC(=O)c1sccc1NS(=O)(=O)c1ccc(F)cc1F`, the inhibition is 1.6% (inactive).

Turning to `CCCCCc1c(-c2cccc(Br)c2)ncn1CCc1ccccc1OC`, the inhibition was 1.3% (inactive).

For the molecule `CCc1ccc(Nc2n[n+](-c3ccccc3)c(-c3cccc(Cl)c3Cl)s2)cc1`, the inhibition is 57.1% (active).

Consider `CN(Cc1cccnc1)C(=O)c1cc(COc2ccc3ncccc3c2)on1`, for which the inhibition was 98.2% (active).

As to `O=C(Nc1ccc(Cl)c(Cl)c1)N1CC=C(c2ccccc2)CC1`, the inhibition is 12.4% (inactive).

With `CCC(C)NC(=O)c1nn(C)c(=O)c2ccccc12` (stereo not given), the inhibition was -0.2% (inactive).

On to `CCCN(CCC)c1c([N+](=O)[O-])c(=O)oc2ccccc12`, for which the inhibition is -6.7% (inactive).

For `CCO/N=C(/C)c1c(O)cc(-c2ccccc2)n(-c2ccccc2)c1=O`, the inhibition is 8.8% (inactive).

Consider `COc1cccc(-c2cnc(OC(C)(C)C)nc2OC(C)(C)C)c1`, for which the inhibition is -0.3% (inactive).

For the molecule `CC(C)(C)Nc1c(-c2cccs2)nc2ccccn12`, the inhibition was 0.8% (inactive).

On to `CCc1ccc(NC(=O)N[C@H](C(=O)O)C(C)CC)cc1` (stereo not given in full), for which the inhibition was -1.3% (inactive).

With `CCc1ccc(C(=O)CSc2nnc(C)c(=O)[nH]2)cc1`, the inhibition was 0.8% (inactive).

Turning to `COc1ccc(C(C)NC(=O)C2CCCC2)cc1` (stereo not given), the inhibition is 0.1% (inactive).

For the molecule `Cc1c(NC(=S)NC(=O)CCc2ccccc2)c(=O)n(-c2ccccc2)n1C`, the inhibition was 0.3% (inactive).

With `Cc1ccc(CNC(=O)[C@@H](NC(=O)Cc2ccccc2)C(C)C)cc1`, the inhibition was 0.5% (inactive).

Take `Cc1ccc(-n2c(C)cc(C(=O)CSc3nnc4ccccn34)c2C)cc1`: the inhibition was 5% (inactive).

Take `Cc1ccc(NC(=O)Nc2ccc3oc(C)nc3c2)cc1`: the inhibition was -2.9% (inactive).

Regarding `Cc1ccc(OCc2nnc(NC(=O)OCC(C)C)s2)cc1`, the inhibition was 0% (inactive).

In the case of `COc1ccc(-n2c(C)cc(C(=O)CSc3nnc(-c4cccs4)o3)c2C)cc1`, the inhibition was 91% (active).

As to `CC(C)(C)n1c(=O)[nH]c2c(c1=O)CCC2`, the inhibition was -1.7% (inactive).

Take `O=C(Cn1nc(CNc2ccc(Cl)cc2)[n+]2c1CCCCC2)c1ccc(Cl)cc1`: the inhibition is 29.5% (inactive).

Turning to `COc1ccc(-c2n[nH]c3c2CN(C(=O)c2ccc(F)cc2)CC3)cc1`, the inhibition is 1.2% (inactive).

On to `CCOC(=O)c1ccc(N/C(=N/S(=O)(=O)c2ccccc2)c2ccccc2)cc1`, for which the inhibition is 1.7% (inactive).

`CCCCC(=O)NCc1ccc(F)cc1`: the inhibition was 0.7% (inactive).

For `Cc1nnc(SC(C(=O)c2ccccc2)c2ccccc2)[nH]c1=O` (stereo not given), the inhibition was 1.4% (inactive).

On to `CN(Cc1c(F)cccc1Cl)S(=O)(=O)c1cccs1`, for which the inhibition is -1.8% (inactive).

Regarding `CCCCn1c(N)c(N(CC(C)C)C(=O)c2cccc(S(=O)(=O)N3CC(C)OC(C)C3)c2)c(=O)[nH]c1=O` (stereo not given), the inhibition was 6.1% (inactive).

In the case of `O=C(c1ccc(Cl)cc1)c1ccc(OCC(O)CN2CCCCC2)cc1` (stereo not given), the inhibition is 96.3% (active).

`CC/C(=N\NC(=S)NC(C)C)c1ccc(OC(F)F)cc1`: the inhibition was 1.8% (inactive).

Take `O=C(CNC(=O)OCc1ccccc1)Oc1cc2oc(=O)cc(-c3ccccc3)c2cc1Cl`: the inhibition is 7.5% (inactive).

For `O=C(CCN1C(=O)COc2ccccc21)NCCCN1CCN(c2ccc(F)cc2)CC1`, the inhibition is -0.5% (inactive).

For the molecule `CC[C@H]1OC(=O)[C@H](C)[C@@H](O[C@H]2C[C@@](C)(OC)[C@@H](O)[C@H](C)O2)[C@H](C)[C@@H](O[C@@H]2O[C@H](C)C[C@H](N(C)C)[C@H]2O)[C@](C)(O)C[C@@H](C)[C@@H]2N[C@@H](COCCOC)O[C@H]([C@H]2C)[C@]1(C)O`, the inhibition was -2.3% (inactive).

Consider `COc1ccccc1CNC(=O)CCn1c(=O)sc2ccccc21`, for which the inhibition was 0.2% (inactive).

Consider `O=C(C/C(=N\NC(=O)c1ccccc1Br)C(F)(F)F)c1cccs1`, for which the inhibition was 59.2% (active).

As for `COc1ccc(-c2nc3cc(C)ccn3c2NC2CCCCC2)cc1SC1CCCCC1`, the inhibition is 14.7% (inactive) and 55.4% (active).

For the molecule `COCC(C)n1c(C)cc(C(=O)CSc2cc(C)c3ccccc3n2)c1C` (stereo not given), the inhibition was 3.2% (inactive).

Regarding `O=C(CCCN1C(=O)C2C3C=CC(C3)C2C1=O)N1CCN(c2ccccc2)CC1` (stereo not given), the inhibition was -1.6% (inactive).

As for `CN1CCN(c2ncc3c(n2)CC(c2ccccc2F)CC3=O)CC1` (stereo not given), the inhibition was 1.4% (inactive).

For the molecule `CC1(C)CC(=O)c2sc(N)nc2C1`, the inhibition is 83.2% (active).

Take `Cc1ccc(C)c(N2CCN(C(=O)Cn3ncn4cccc4c3=O)CC2)c1`: the inhibition was 0.1% (inactive).

As for `CN(CC(=O)Nc1ccccc1[N+](=O)[O-])Cc1ccc(Br)cc1`, the inhibition is 1.1% (inactive).

As for `CCCCNC(=O)CSc1nc2ccc(NC(=O)CSc3nnc(N)s3)cc2s1`, the inhibition is 15.3% (inactive).

For the molecule `O=C(Nc1ccc2c(c1)OCCO2)C1CCCC1`, the inhibition is -1.6% (inactive).

With `Cc1ccc(Oc2cc(NC(=O)CCCn3nc(C)c([N+](=O)[O-])c3C)cc([N+](=O)[O-])c2)cc1`, the inhibition is 40.9% (inactive).

Take `Cc1cc(C)c2c(=O)[nH]c(SCC(=O)Nc3ccc(Br)cc3)nc2n1`: the inhibition is 4.4% (inactive).

On to `Cc1onc(-c2ccccc2)c1C(=O)N1CCN(S(=O)(=O)c2ccccc2C(F)(F)F)CC1`, for which the inhibition is 0.5% (inactive).

Consider `C/C(CC(=O)Nc1cccc(C(F)(F)F)c1)=N\NC(=O)C(=O)NCC(C)C`, for which the inhibition was -0.9% (inactive).

With `O=C(O)CC/C(=C\c1cc2c(cc1Br)OCO2)c1nc2ccccc2s1`, the inhibition is 0.4% (inactive).

As to `CC1Sc2ccc(C(=O)NCc3ccccc3Cl)cc2NC1=O` (stereo not given), the inhibition was -1% (inactive).

On to `COc1cc(SC)ccc1C(=O)Nc1nc(C)cs1`, for which the inhibition was 0.2% (inactive).

`COc1ccc(C(=O)NC2(C(F)(F)F)NC(=O)N(CCCc3ccccc3)C2=O)c(OC)c1OC` (stereo not given): the inhibition is 11.9% (inactive).

Consider `S=C(NCCc1ccccc1)NCc1ccccc1Cl`, for which the inhibition was 69.8% (active).

Regarding `CC(C)NS(=O)(=O)c1ccc(NC(=O)c2cccnc2)cc1`, the inhibition is -1.5% (inactive).

On to `CN(C)CCNC(=O)c1ccc(-c2cn3c(-c4ccc(Oc5ccccc5)cc4)cnc3cn2)cc1`, for which the inhibition was -1.4% (inactive).

With `O=C(OC(C(=O)NC1CCCC1)c1ccc(F)cc1)c1ccno1` (stereo not given), the inhibition is -3.3% (inactive).

`Cc1ccccc1CNC(=O)CCC(=O)N1Cc2ccccc2Oc2ncccc21`: the inhibition was -0.6% (inactive).

`CCOC(=O)/C=C/c1ccc(C(F)(F)F)cc1S(=O)(=O)NC(C)(C)C`: the inhibition was 2.5% (inactive).

Regarding `CCCCN(CCCC)CCC(O)c1cc2c(Cl)cc(Cl)cc2c2cc(C(F)(F)F)ccc12` (stereo not given), the inhibition is 112% (active).

As to `O=C(Nc1cccc(F)c1)NC1CCCCCCC1`, the inhibition was 46.7% (inactive).

With `Cc1c(C)n2c(SCC(=O)NC3CCCC3)nnc2[nH]c1=O`, the inhibition was -1.2% (inactive).

Take `CN(C)C(CNC(=O)c1cc2ccccc2o1)c1ccccc1` (stereo not given): the inhibition is 0.1% (inactive).

Turning to `Cc1c(NC(=S)Nc2ccccc2)c(=O)n(-c2ccccc2)n1C`, the inhibition was 0.8% (inactive).

For `CCOC(=O)c1c(NC(=O)CSc2cn(CC)c3ccccc23)sc2c1CCC2`, the inhibition was 59.8% (active).

Take `COc1ncnc2c1N=C1CC(C)(C)CC(N)=C1S2`: the inhibition was 0.5% (inactive).

Consider `CC(C(=O)Nc1ccc(O)c(C(=O)O)c1)N1C(=O)/C(=C/c2cccs2)SC1=S` (stereo not given), for which the inhibition was -1.2% (inactive).

As for `CC(NCC(=O)Nc1cc(Cl)cc(Cl)c1)c1ccccc1` (stereo not given), the inhibition was 3.1% (inactive).

`CC(=O)Oc1ccc(OC(C)=O)c2c1C1C=CC2CC1`: the inhibition was -0.2% (inactive).

With `O=[N+]([O-])c1c(NCCO)cc(Sc2nc3ccccc3s2)c2nonc12`, the inhibition is 4.8% (inactive).

In the case of `FC(F)Oc1ccc(NC(=S)NCc2ccco2)cc1Cl`, the inhibition is 86.1% (active).

For the molecule `COc1ccc(S(=O)(=O)N2CCOCC2)cc1NC(=O)Cc1c(F)cccc1Cl`, the inhibition was -0.8% (inactive).

Regarding `OCCC1CN(Cc2ccc3nsnc3c2)CCN1C1CCCC1` (stereo not given), the inhibition is 2.1% (inactive).

As for `Cc1c(NC(=O)c2coc(=O)c(Br)c2)c(=O)n(-c2ccccc2)n1C`, the inhibition was 0.9% (inactive).

Consider `CCNC(=O)c1sccc1-n1cccc1`, for which the inhibition was -0.7% (inactive).

Consider `COc1ccc(-c2nc3cnccn3c2NC2CCCCC2)cc1-c1cccc(Cl)c1`, for which the inhibition was 2% (inactive) and -0.2% (inactive).

As for `N/C(=N\OC(=O)Nc1ccc(Cl)c(Cl)c1)c1ncc(C(F)(F)F)cc1Cl`, the inhibition was 88.1% (active).

With `CCc1ccc(NC(=O)Nc2ccncc2)cc1`, the inhibition is 63.6% (active).

The values are drawn from PubChem BioAssay AID602449 (Sanford-Burnham Center for Chemical Genomics, 2012).
